Reference: PubChem BioAssay AID1851 (National Center for Advancing Translational Sciences (NCATS), 2009)
Among all 16,000 compounds or so, about 4,000 (25%) were called active. Roughly 26% stayed inconclusive and do not appear here. The call rests on the fitted dose curve; in most records, active means well fitted curve in the direction sought with a large enough effect; inconclusive means small, poorly fitted or top-dose-only effect, or effect the other way; inactive means no such curve, though single readings can be large or run the other way. These entries were drawn from the full list.

Molecular target: Cytochrome P450 2C9 (Homo sapiens) (UniProt P11712)
Assay: Cytochrome panel assay with activity outcomes
Settings: recombinant CYP, pro-luciferin dealkylation, luminescence, p450-cyp2c9; series mostly up to 57.1 µM; activity, negative = inhibition: at the top concentration
On the % scale 0 is the no-effect control and ±100 the full control effect.

Cytochrome P450 2C9 (Homo sapiens), sequence (P11712 whole entry, looked up): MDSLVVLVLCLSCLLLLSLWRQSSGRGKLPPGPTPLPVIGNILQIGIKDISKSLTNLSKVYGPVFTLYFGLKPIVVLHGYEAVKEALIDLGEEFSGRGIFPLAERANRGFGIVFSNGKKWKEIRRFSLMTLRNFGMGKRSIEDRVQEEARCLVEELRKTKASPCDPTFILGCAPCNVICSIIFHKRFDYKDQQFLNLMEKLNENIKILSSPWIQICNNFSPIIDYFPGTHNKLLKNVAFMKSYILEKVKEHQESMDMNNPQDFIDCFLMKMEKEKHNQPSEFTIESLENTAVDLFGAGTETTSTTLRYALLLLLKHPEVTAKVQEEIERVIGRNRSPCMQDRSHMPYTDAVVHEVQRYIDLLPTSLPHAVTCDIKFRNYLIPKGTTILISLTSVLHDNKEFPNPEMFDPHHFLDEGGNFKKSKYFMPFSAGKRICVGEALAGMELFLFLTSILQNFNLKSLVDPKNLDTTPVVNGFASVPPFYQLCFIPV

Row | SMILES | AC50 | activity, negative = inhibition
1 | C/C(=N\[N+](C)(C)C)c1ccc(C)c(C)c1 | – | 13% [at 11.4 µM] (inactive)
2 | CO[C@@H]1COC(=O)C/C=C\[C@@H](C)[C@@H]2C=C[C@H](O)[C@@H](COC(=O)CCC[C@H]1C)O2 | – | -8.54% [at 11.4 µM] (inactive)
3 | CO/N=C(/CNC(=O)c1cccc(Cl)c1)c1ccc(Cl)cc1 | 3.55 µM (active) | –
4 | COC(=O)Cn1c(CN(Cc2ccccc2)Cc2ccccc2)nc2c1c(=O)[nH]c(=O)n2C | 14.1 µM (active) | –
5 | CN1C(=O)/C(=C\c2ccccc2)Sc2ccc(C(=O)N3CCN(c4ccccn4)CC3)cc21 | 11.2 µM (active) | –
6 | CC(C)C[C@@H](N)C(=O)Nc1ccc2ccccc2c1 | – | -7.85% [at 11.4 µM] (inactive)
7 | CCc1nnc2sc(-c3ccc(NC(=O)c4ccco4)cc3)nn12 | – | -20.6% (inactive)
8 | Cn1c(-c2sc(=S)n(-c3ccccc3)c2N)nc2ccccc21 | 2.51 µM (active) | –
9 | O=C(N/N=C1/C[C@@H](O)[C@@H](O)[C@@H]2[C@H]3C(=O)N(c4ccc(F)cc4F)C(=O)[C@@H]3CC[C@H]12)OCc1ccccc1 | – | -11.6% [at 11.4 µM] (inactive)
10 | CCCCCCCCCCCCCCC[C@H](O)[C@H](N)CO | – | -10.3% (inactive)
11 | CCOC(=O)C1CCCN(C(=O)/C=C/c2cccc([N+](=O)[O-])c2)C1 (stereo not given) | – | 6.66% (inactive)
12 | O=c1c2ccccc2c(-c2ccccc2)nn1-c1ccc(Cl)c(Cl)c1 | 11.2 µM (active) | –
13 | C[C@@](N)(Cc1c[nH]c2ccccc12)C(=O)O | – | -9.29% [at 11.4 µM] (inactive)
14 | N[C@@H](COP(=O)(O)O)C(=O)O | – | 1.4% (inactive)
15 | CC(=O)Nc1ccc(NC(=O)C2CCN(S(=O)(=O)c3cccc4nonc34)CC2)cc1 | – | -16.4% (inactive)
16 | O=C1[C@@H]2[C@H]3[C@H](O)[C@H](O)C/C(=N/OC[C@@H](O)COCc4ccco4)[C@@H]3CC[C@H]2C(=O)N1c1ccc(F)cc1F | – | -0.354% [at 11.4 µM] (inactive)
17 | CCCCCCCNS(=O)(=O)c1cccc2c(Cl)cccc12 | – | -21.1% (inactive)
18 | S=c1[nH]nc(CCc2ccccc2)n1Cc1ccccc1 | 7.94 µM (active) | –
19 | CC[C@](N)(CCC(=O)O)C(=O)O | – | 15% (inactive)
20 | CN(C(=S)Nc1ccccc1F)C1(c2ccccc2Cl)CCCCC1=O (stereo not given) | 17.8 µM (active) | –

Row | SMILES | AC50 | activity, negative = inhibition
21 | COC(=O)NCC(c1cccnc1)N1CCN(c2ccccc2OC)CC1 (stereo not given) | – | -25.7% (inactive)
22 | CCn1c(CC(=O)Nc2ccc(C)cc2)nnc1SCC(=O)NCCc1ccccc1 | 15.8 µM (active) | –
23 | O=C(NCc1nc2ccccc2[nH]1)[C@H]1C[C@@H]1[C@H](NP(=O)(c1ccccc1)c1ccccc1)c1ccccc1 | 12.6 µM (active) | –
24 | OC[C@@H]1O[C@@H](N2CCN([C@@H]3O[C@@H](CO)[C@@H](O)[C@H](O)[C@H]3O)CC2)[C@@H](O)[C@H](O)[C@H]1O | – | 7.18% [at 11.4 µM] (inactive)
25 | C[N+]1(C)CCO[C@](O)(c2ccccc2)C1 | – | 3.31% [at 11.4 µM] (inactive)
26 | CC1(C)O[C@H]2C[C@@H]3[C@H]4CCC5=CC(=O)CC[C@@]5(C)[C@]4(F)[C@@H](O)C[C@@]3(C)[C@@]2(C(=O)CCl)O1 | – | -18.2% [at 25.6 µM] (inactive)
27 | COC(=O)N1CCC2(CCCN(Cc3ccccc3OC)C2)CC1 | – | -1.79% (inactive)
28 | CC[N+](CC)(CC)CC[C@](O)(c1ccccc1)C1CCCCC1 | – | -9.66% [at 25.6 µM] (inactive)
29 | CCCCCCCC/C=C\CCCCCCCC(=O)NCc1ccc(O)c(OC)c1 | – | -9.24% (inactive)
30 | CCCCSCc1nc2nc(Cl)c(Cl)nc2[nH]1 | 0.501 µM (active) | –
31 | CN(C)Cc1ccccc1-c1cc(-n2ccnc2)ncn1 | – | -14.3% [at 2.29 µM] (inactive)
32 | COc1cccc(-c2ccc3ncnc(NCCNC(C)=O)c3c2)c1 | – | -1.53% [at 2.29 µM] (inactive)
33 | CCCCCn1c(=O)c(C(=O)c2ccccc2)nc2ccccc21 | 14.1 µM (active) | –
34 | O=c1c(-c2cccs2)nc2cnc(Oc3ccccc3)nc2n1C1CC1 | 3.16 µM (active) | –
35 | CN=C1S/C(=C\c2ccc(Sc3ccc(Cl)cc3)o2)C(=O)N1C | 1.26 µM (active) | –
36 | Cc1noc(C)c1-c1nc(Nc2ccc(F)cc2)c2ccccc2n1 | – | -2.69% [at 2.29 µM] (inactive)
37 | COC(=O)CCC(=O)NNC(=O)c1ccc(Br)cc1 | – | -18% (inactive)
38 | COc1ccccc1-c1cncnc1Nc1ccc(F)cc1 | – | -21.5% [at 2.29 µM] (inactive)
39 | COCCn1c(=O)c(C)nc2cnc(N(C)C)nc21 | – | 20.5% (inactive)
40 | NC(=O)C[C@H](NC(=O)Cc1ccc(O)cc1O)C(=O)O | – | -3.79% (inactive)

Row | SMILES | AC50 | activity, negative = inhibition
41 | COc1ccccc1OCCCOc1ccc([N+](=O)[O-])cc1Cl | 11.2 µM (active) | –
42 | Cc1cc(C)c(C#N)c(Oc2ccccc2)n1 | – | -26.3% (inactive)
43 | O=S(=O)(NCc1cccnc1)c1ccc(Cl)nc1 | – | -12.7% (inactive)
44 | Cc1noc(C)c1-c1cncnc1N(C)Cc1ccco1 | – | 17.6% [at 2.29 µM] (inactive)
45 | CCCCOC(=O)C1=C(C)Nc2ncnn2C1c1cc(OC)ccc1OC (stereo not given) | 7.94 µM (active) | –
46 | C[C@@](N)(C(=O)O)c1ccc(P(=O)(O)O)cc1 | – | 18.4% (inactive)
47 | C#CCSc1n[nH]c(-c2ccco2)n1 | – | 0.366% [at 11.4 µM] (inactive)
48 | O=C1[C@H]2CCn3c(=O)n(-c4ccccc4)c(=O)n3[C@H]2[C@H](O)[C@H]2O[C@@H]12 | – | -4.73% [at 11.4 µM] (inactive)
49 | COc1ccccc1-n1c(SCC(=O)Nc2ccccc2F)nc2[nH]ncc2c1=O | 15.8 µM (active) | –
50 | Cc1[nH]c2ccccc2c1C(c1ccccn1)N1CCC(C)CC1 (stereo not given) | – | -1.22% (inactive)
51 | COc1ccc(CN[C@H](C)C(=O)O)cc1 | – | 12.3% [at 11.4 µM] (inactive)
52 | CC(=O)Nc1c(C)nn(-c2ccc(C)c(C)c2)c1C | – | -8.65% (inactive)
53 | COCCn1c(=O)c(-c2ccc(Cl)cc2)nc2cnc(N3CCOCC3)nc21 | – | -14.6% (inactive)
54 | CC(=NC1CCCCC1)c1ccccc1O | – | -0.794% [at 11.4 µM] (inactive)
55 | OC[C@@H]1NC[C@@H](O)[C@H]1O | – | 27.3% (inactive)
56 | COc1cccc(-c2cc(NCc3ccccc3OC)ncn2)c1 | – | -9.54% [at 2.29 µM] (inactive)
57 | Cc1cc(C)n(-c2nc(NCC(C)O)c3c4c(sc3n2)COC(C)(C)C4)n1 (stereo not given) | 15.8 µM (active) | –
58 | COc1cccc(C(C(=O)Nc2ccc(F)cc2)N(C(=O)Cn2nnc3ccccc32)C2CC2)c1 (stereo not given) | 12.6 µM (active) | –
59 | CC(=O)Nc1ccc(N2CCCCC2)cc1 | – | -0.405% (inactive)
60 | O=C(COC(=O)c1ccccc1Nc1cccc(C(F)(F)F)c1)NCc1ccco1 | 3.16 µM (active) | –
